Results as given in PubChem BioAssay AID1259343 (VanderVen Lab, College of Veterinary Medicine, Cornell …, 2017).
In all, about 6,200 compounds went through this assay and about 2,900 (47%) were called active. The set was probably picked from earlier hits. The list shows a part of the results. A number with no mark means an inactive call. No stated cut-off is given here; in the data, active means inhibition above about 50%; inactive means the rest.

Assay: Mycobacterium tuberculosis growth inhibition, primary screen (AID 1259343)
Conditions: inhibition: at 10 µM, hits give high values; outcome: 10 uM

Row | SMILES | inhibition
1 | COc1c(Br)cc(Cl)cc1S(=O)(=O)NCCc1ccccc1 | 18%
2 | CCc1cc(=O)[nH]c(-n2nc(C)cc2NC(=O)c2cccc([N+](=O)[O-])c2)n1 | 102% (active)
3 | Cc1nc(-n2nc(C3CC3)cc2NC(=O)c2ccccc2F)[nH]c(=O)c1C | -15.9%
4 | Nc1nc(-c2ccc(F)cc2)cs1 | 90.4% (active)
5 | CC1CC(OCC(O)CN2CCC(CN3C(=O)c4cccc5cccc(c45)C3=O)CC2)CC(C)(C)C1 (stereo not given) | 90.1% (active)
6 | Cc1nc(C)c(CN2CCC(C(=O)Nc3ccc(-n4cccn4)cc3)CC2)nc1C | 83.6% (active)
7 | O=C(NN=Cc1ccncc1)c1cc(-c2ccc(Cl)s2)[nH]n1 | 16.5%
8 | NC(=O)Cc1csc(Nc2ccc(OC(F)(F)F)cc2)n1 | 73.5% (active)
9 | COCCOc1nc(-c2ccc(C(F)(F)F)cc2)n(-c2ccc(NC(=O)C(Cl)c3ccccc3)cc2)n1 (stereo not given) | 19.5%
10 | Brc1ccccc1OCc1cnn(-c2ccccc2)n1 | 21.9%
11 | O=C(Nc1cccc(-c2ccc(F)cc2)c1)C1CCCN(C2CCSCC2)C1 (stereo not given) | 86.7% (active)
12 | CSc1nsc(SC)c1NC(=O)OC1CCCCC1 | 11.5%
13 | N=C1C=CC(=C(c2cccc(N)c2)c2cccc(N)c2)C=C1 | 68.4% (active)
14 | O=C1NC(=S)SC1=Cc1ccccc1OC(F)F | 81.1% (active)
15 | CCCOC(=O)c1ccc(NCN2C(=O)c3ccccc3C2=O)cc1 | 93.9% (active)
16 | N#Cc1cccc(NC(=O)NCc2cc(F)cc(F)c2)c1 | -9.78%
17 | CNc1cc(C(=O)NS(=O)(=O)c2ccccc2)cc(Cl)n1 | 55.1% (active)
18 | c1nc(Nc2ccc3c(c2)OCCO3)c2c3c(sc2n1)CCCC3 | -26.9%
19 | CC(Nc1ccc(OCC(F)(F)F)cc1)C(=O)Nc1ccc(Cl)cn1 (stereo not given) | 97% (active)
20 | CS(=O)(=O)c1ccc(CCNc2ccc(Cl)c(C#N)n2)cc1 | 24.5%
21 | CCC(CC)c1nnc(NC(=O)c2cc(C)cc(C)c2)s1 | 51.2% (active)
22 | CNC(=O)NC(=O)C(C)Sc1nnc(SCC(C)C)s1 (stereo not given) | 89.7% (active)
23 | O=C1NC(=O)C(Nc2ccc(I)cc2)S1 (stereo not given) | 27.9%
24 | O=C(NC(C1CC1)C1CC1)C1CC(c2ccc(Cl)s2)=NO1 (stereo not given) | -31.9%
25 | CCOc1ccc(Nc2ncnc3c2nnn3C)cc1 | 16.3%

Row | SMILES | inhibition
26 | Cc1ccc(C(=O)NCc2ccc(-c3ccc(O)cc3)cc2)o1 | 40.6%
27 | COc1ccc(NC(c2ccccn2)c2oc(CO)cc(=O)c2O)cc1 (stereo not given) | 84.2% (active)
28 | O=C(CN1CCc2ccccc2C1)Nc1nc(-c2cc3ccccc3o2)cs1 | 5.08%
29 | O=S(=O)(/C=C/c1ccccc1)Nc1ccccc1C(F)(F)F | 78.4% (active)
30 | O=C(Nc1cccc(-c2cccc(Cl)c2)c1)C1CCN(Cc2ccncc2)CC1 | 92.8% (active)
31 | CCc1c(C)nc(-n2nc(C)cc2NC(=O)Cc2ccc(OC)c(OC)c2)[nH]c1=O | 101% (active)
32 | Cc1ccc(C)c(-c2cc(C(=O)NCCC(=O)NCc3ccc(F)cc3)no2)c1 | 71.3% (active)
33 | O=C(NCc1ccccc1)c1ccc(C(F)(F)F)cc1 | 20.5%
34 | COc1ccc(-c2ccc(S(=O)(=O)N3CCCCCC3)cc2)cc1 | 81.1% (active)
35 | COc1ccc(-c2csc(C(O)c3cccc(Cl)c3)n2)cn1 (stereo not given) | 40.1%
36 | CCCOc1ccc(Cn2c(=O)oc3ccc(C)cc32)cc1 | 67.2% (active)
37 | Cc1ccc(Cn2ncc3c(N4CCC(C)CC4)ncnc32)cc1 | 25.7%
38 | O=C(CCc1ccccc1)C1CCCN(Cc2nc(-c3ccc(Cl)cc3)no2)C1 (stereo not given) | 73.2% (active)
39 | O=C(NN=Cc1ccc(O)cc1)c1cc(-c2ccc(Cl)cc2Cl)n[nH]1 | 85.8% (active)
40 | CCC/C=C/c1ccc(NC(C)=O)nc1 | 92.5% (active)
41 | CC(C)Oc1ccc(NC(=O)C2CCOCC2)cc1Cl | 95.4% (active)
42 | CC1CN(c2ccc(C(=O)NC(c3ccccc3)c3ccc(Cl)cc3)cn2)CCN1 (stereo not given) | 33.2%
43 | C#Cc1ccc(CN2CCC(C(=O)Nc3ccc(Oc4ccccc4)nc3)CC2)cc1 | -2.94%
44 | COC(=O)c1ccc(F)c(NS(=O)(=O)c2ccc(Cl)c(C(F)(F)F)c2)c1 | 41.9%
45 | CCCCn1nc(C)c(C(=O)Nc2cc(C)ccc2F)c1Cl | 60.1% (active)
46 | Nc1nc(-c2cc(F)ccc2F)cs1 | 77.2% (active)
47 | Cc1cn2c3c(=O)n(CC(=O)C(C)(C)C)c(=O)n(C)c3nc2n1C1CCCC1 | -30.1%
48 | COc1cccc(OC)c1OCCOc1ccc(Br)cc1Cl | 82% (active)
49 | COCCNc1c2c(nc3c(-c4ccccc4)c(C)nn13)CCCC2 | 25.2%
50 | CC(C)C(=O)Nc1ccc(OCC(F)(F)F)c(C#N)c1 | -16.8%

Row | SMILES | inhibition
51 | Clc1ccc(C2=CC(c3ccc4c(c3)OCO4)n3nc(-c4ccccc4)nc3N2)cc1 (stereo not given) | -34.2%
52 | CCn1c(=S)[nH]c2sc3c(c2c1=O)CCC(C)C3 (stereo not given) | 21.2%
53 | CC(=O)CSc1nc2sc(C)c(C)c2c(=O)n1C1CCCCC1 | 12%
54 | c1cc2c(cc1Oc1nc(CN3CCOCC3)nc3sc4c(c13)CCC4)CCC2 | 22.2%
55 | Cc1noc(C)c1CN1CCN2C(C(=O)Nc3ccc(-n4cccc4)cc3)=COC2=NC1=O | 90.5% (active)
56 | CNC(=O)Cc1ccc(-c2cc(OC)ccc2F)cc1 | 57.2% (active)
57 | O=C(O)Cc1ccc([N+](=O)[O-])cc1Sc1ccc(Cl)cc1 | 54.2% (active)
58 | Cc1ccc(CC(SCc2ccccc2)C(=O)O)cc1C (stereo not given) | 57.4% (active)
59 | C=CCN(Cc1ccc(Cl)s1)C(=O)CSc1nnc(-c2ccc(C)cc2)o1 | 21.2%
60 | CC(C)c1ccc(-c2noc(CN(C)c3ccccc3)n2)cc1 | 63.2% (active)
61 | CC(C)c1ccc(-n2nnnc2SCC(N)=O)cc1 | 32.2%
62 | O=C(Cn1nnc([N+](=O)[O-])n1)c1cccs1 | 98.8% (active)
63 | O=C(NCc1ccc2c(c1)OCO2)c1cccs1 | 52.8% (active)
64 | CC1CCN(S(=O)(=O)NC(C)c2ccc(F)cc2)CC1 (stereo not given) | 17.4%
65 | CC1(C)CC[C@@]2(C(=O)O)C(C1)C1=CCC3[C@@]4(C)CC[C@H](O)C(C)(C)C4CC[C@@]3(C)[C@]1(C)C[C@@H]2O (stereo not given in full) | 69.3% (active)
66 | CCCC(=O)OCC(=O)Nc1ccc2ccccc2c1 | 33.2%
67 | Clc1ccc(Nc2nccc3c2ncn3Cc2ccccc2)cc1 | 57.3% (active)
68 | O=C1c2ccc([N+](=O)[O-])cc2C(=O)N1CNc1ccc2c(c1)oc1ccccc12 | 86.3% (active)
69 | Oc1c(C(c2ccc(F)cc2)N2CCOCC2)ccc2cccnc12 (stereo not given) | 82.2% (active)
70 | N#Cc1ccc(NC(=O)NC2CC2c2c(F)cccc2F)cc1 (stereo not given) | 51.6% (active)
71 | Cc1cc(N)n(-c2cc(C(F)(F)F)ccc2Cl)n1 | 0.14%
72 | FC(F)(F)c1cc(-c2ccco2)nc(NCC2CCCO2)n1 (stereo not given) | 28.3%
73 | Cc1cc(C)c(Cn2ccnc2CN(C(=O)c2ccc(F)cc2)C2CC2)c(C)c1 | 51.5% (active)
74 | Cc1nc(-c2ccc(CCNC(=O)c3cc(F)cc(F)c3)s2)cs1 | 35.7%
75 | O=C1NC(=S)C(=Cc2ccc(-c3ccc(F)cc3)o2)S1 | 97.6% (active)

Row | SMILES | inhibition
76 | COc1ccc(-n2ccnc(SCc3ccc(F)cc3)c2=O)cc1 | 76.6% (active)
77 | O=C1OC(c2ccccc2Br)=NC1=Cc1ccc2ccccc2c1 | -28.9%
78 | Cc1ccc(Cl)cc1NCc1cnc(Cl)s1 | 26.4%
79 | O=C(O)c1cc2c(ccc3cc(Br)ccc32)oc1=O | 47.8%
80 | Oc1cccc(-c2cc(C3CCN(Cc4ccc5nonc5c4)C3)ccn2)c1 (stereo not given) | 14.6%
81 | Cc1ccccc1C1(O)CCN(C(=O)CCC2CCCC2)C1 (stereo not given) | 68% (active)
82 | CC(C)CCC(C)NC(=O)c1cc(O)cs1 (stereo not given) | 37.3%
83 | C1=CCC(c2nc(Cc3cccnc3)no2)CC1 (stereo not given) | -4.1%
84 | CC1(C)C2CCC1(C)C(NC(=O)Nc1nnc(C3CC3)s1)C2 (stereo not given) | 41%
85 | Cc1c(C(=O)NCc2ccc(Cl)c(Cl)c2)sc(=O)n1Cc1ccccc1F | -10.2%
86 | Nc1nn(C(=O)CC2CCCO2)cc1-c1cccc(Cl)c1 (stereo not given) | 83.6% (active)
87 | Cc1ccn2c(=O)nc(SCc3ccc(Cl)cc3Cl)nc2c1 | 31.1%
88 | Cc1cc(C)cc(NC(=O)CCC(=O)c2ccc3ccccc3c2)c1 | 72.2% (active)
89 | O=C(NCCc1ccc2c(c1)OCCO2)C12CC3CC(CC(C3)C1)C2 | 45.1%
90 | O=C(Nc1ccc(SCc2cccnc2)cc1)C1=COCCO1 | 61% (active)
91 | COc1ccc(CC2CCN(S(=O)(=O)c3ccc(Cl)cc3)CC2)cc1 | 56.9% (active)
92 | N[C@@H](CCCCNC(=O)c1cccnc1)C(=O)NNc1ccc(Cl)cc1 | 95.5% (active)
93 | NC(Cc1cnc[nH]1)C(=O)Nc1ccc2ccccc2c1 (stereo not given) | 72.9% (active)
94 | O=C(NN=Cc1c[nH]c2ccc(Br)cc12)C1CC1 | 13.7%
95 | O=C(Nc1nnc(C2CC2)s1)N1CCC(Cc2cccc(F)c2)CC1 | -2.76%
96 | Cc1cc(OCC2CN(C(=O)Cc3cccc(Cl)c3)CCO2)ccc1Cl (stereo not given) | 31%
97 | CCC(C)c1ccc(NC(=O)CNc2ccc(F)c(C(=O)OC)c2)cc1 (stereo not given) | -5.36%
98 | O=C(C=Cc1ccco1)Nc1sc2c(c1C(=O)O)CCCC2 | 8.18%
99 | Nc1ccc2nc(SCc3ccc(F)cc3)sc2c1 | 16.7%
100 | O=c1[nH]nc(SCc2ccccc2)c(=S)[nH]1 | 85.6% (active)
